Source: PubChem BioAssay
The source made the active and inactive calls.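 How the source made its calls, unless noted: active means visual image review flags a hit and inhibition of aggregation exceeds 20%; inconclusive means visual hit but inhibition at or below 20%; inactive means no hit on visual image review.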

Experiments:
[1] = inhibitors of TNFa-induced NFkB p65 translocation, primary screen, imaging, HUVEC, MLSMR starter and 10KST1 sets (AID 438;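 active means inhibition above 20% together with a positive visual image hit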;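 further: compound added about 3h40 before a 20 min TNFalpha stimulation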;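 on inhibition: signal is the nuclear over cytoplasmic p65 intensity ratio per well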); conditions: HUVEC TNFa-induced p65 nuclear translocation; cell count: measured here: nuclei count (cytotoxicity indicator), at 2.08 µM; inhibition: at 2 µM, stronger effect = higher value, 0% TNFa-plus-vehicle, 100% no-TNFa wells
[2] = inhibitors of mutant huntingtin aggregation, primary screen, imaging, exon1htt(103Q)mCFP cells, high-content imaging (AID 483); conditions: exon1htt(103Q)mCFP cell line, aggregate imaging, at 2 µM; inhibition of aggregation: stronger effect = higher value; nuclei count: measured here: cell count, toxicity;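 further: compound exposure lasted 3 days before fixation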;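 on nuclei count: percent of the per-plate median nuclei count of sample wells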
[3] = inhibitors of E-selectin induction by TNFa, primary screen, imaging, HUVEC, immunofluorescence, MLSMR starter and 10KST1 sets (AID 487;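 active means visually confirmed hit in the image check and inhibition above 20%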;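 on inhibition: signal is fraction of cell area covered by stained E-selectin grains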;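 on nuclei count: 100% = median nuclei count of all wells on the same plate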); conditions: HUVEC TNFalpha-induced E-selectin immunofluorescence imaging, at 2 µM; inhibition: stronger effect = higher value; nuclei count: measured here: cell number, toxicity
[4] = target: Voltage-gated potassium channel subunit beta-2 (Rattus norvegicus) (UniProt P62483); experiment: KvBeta enzyme negative modulators, primary screen, biochemical, NADPH fluorescence (AID 622;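 active means fluorescence slope higher than the sample average by over 3 SD, cut at about -0.22 in these data, passing the limit was not always enough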;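 further: slope of raw intensity against log time taken from 70 to 1610 s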); conditions: recombinant KvBeta, 4-cyanobenzaldehyde reduction, at 10 µM, stronger effect = higher value
[5] = target: Voltage-gated potassium channel subunit beta-2 (Rattus norvegicus) (UniProt P62483); experiment: KvBeta positive modulators, primary screen, biochemical, NADPH fluorescence (AID 623;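 active means NADPH fluorescence slope more negative than the mean of all samples by about 3 SD, 99.7% confidence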;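 further: fluorescence intensity change per second fitted from 20 to 320 s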); conditions: Recombinant KvBeta, NADPH fluorescence decrease slope, 10 min; at 10 µM; stronger effect = lower value
[6] = target: Alpha-2C adrenergic receptor (Homo sapiens) (UniProt P18825); experiment: modulators of alpha2C/GIRK thallium flux, primary screen, cell-based, HEK293 alpha2C/GIRK1/2 (AID 624;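 active means fluorescence slope after compound addition differing from the mean of all screened samples at 99.7% confidence, in either direction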;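 further: slope of fluorescence ratio to pre-addition baseline per second over 15 to 24 s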); conditions: thallium flux BTC fluorescence, at 10 µM, actives lie on both sides
[7] = inhibitors of Sendai virus-induced IRF3 signaling, primary screen, TLR/RLR signaling modifier project, cell-based, Sendai virus stimulus, luciferase, 10K MLSCN set (AID 602276;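 active means inhibition at or above 50% at 10 µM; inactive means inhibition below 50%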;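 further: firefly luciferase from ISG56 promoter only with Renilla not read in this screen; 0% = Sendai virus plus DMSO and 100% = medium plus DMSO without virus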); conditions: HEK293 RL24 IRF3 luciferase reporter, at 10 µM, stronger effect = higher value
[8] = inhibitors of poly I:C-induced TLR3 signaling, primary screen, cell-based, poly I:C stimulus, luciferase, 10K MLSCN set (AID 602277;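 active means inhibition of the reporter signal at or above 50%; inactive means inhibition below 50%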); conditions: HEK293-TLR3 RL24 IRF3 luciferase reporter, at 10 µM, stronger effect = higher value

Sequence of Voltage-gated potassium channel subunit beta-2 (Rattus norvegicus) (P62483 whole entry, looked up): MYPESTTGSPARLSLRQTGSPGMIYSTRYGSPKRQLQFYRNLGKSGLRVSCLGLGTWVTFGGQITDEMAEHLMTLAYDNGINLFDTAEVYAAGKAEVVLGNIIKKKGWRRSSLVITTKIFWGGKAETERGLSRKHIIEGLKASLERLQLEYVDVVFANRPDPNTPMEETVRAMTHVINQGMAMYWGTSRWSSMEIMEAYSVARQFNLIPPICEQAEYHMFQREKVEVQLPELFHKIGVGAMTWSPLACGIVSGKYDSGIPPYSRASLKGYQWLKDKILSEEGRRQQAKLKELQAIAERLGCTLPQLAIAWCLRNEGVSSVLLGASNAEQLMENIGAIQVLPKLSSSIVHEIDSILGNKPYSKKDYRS
Sequence of Alpha-2C adrenergic receptor (Homo sapiens) (P18825 whole entry, looked up): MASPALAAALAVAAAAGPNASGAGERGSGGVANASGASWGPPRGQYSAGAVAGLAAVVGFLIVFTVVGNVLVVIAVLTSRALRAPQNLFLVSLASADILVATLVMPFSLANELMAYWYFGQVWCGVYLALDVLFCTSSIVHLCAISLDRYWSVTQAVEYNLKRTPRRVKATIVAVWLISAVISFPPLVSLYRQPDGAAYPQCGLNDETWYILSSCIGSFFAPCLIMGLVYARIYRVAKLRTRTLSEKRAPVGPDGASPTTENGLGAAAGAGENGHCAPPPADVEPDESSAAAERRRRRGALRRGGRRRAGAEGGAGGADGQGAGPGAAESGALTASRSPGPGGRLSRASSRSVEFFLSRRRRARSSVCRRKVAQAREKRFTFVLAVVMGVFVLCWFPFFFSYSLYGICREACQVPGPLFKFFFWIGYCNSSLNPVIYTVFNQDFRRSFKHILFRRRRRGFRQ

SMILES	cell count [1]	inhibition [1]	inhibition of aggregation [2]	nuclei count [2] [%]	inhibition [3]	nuclei count [3] [%]	fluorescence slope [4]	NADPH fluorescence slope [5]	slope [6]	inhibition [7]	inhibition [8]
O=C(CN1CCC(c2nc3ccccc3s2)CC1)NCc1cccs1	699	-1% (inactive)	12.8% (inactive)	87.9	-4.6% (inactive)	103	-0.604 (inactive)	-3.9e-05 (inactive)	0.00309 (inactive)	-1.46% (inactive)	-58.5% (inactive)
COc1ccccc1CN1C(=S)SC(C)(C)C1NO (stereo not drawn)	487	10.4% (inactive)	-2.9% (inactive)	88.5	30.1% (inactive)	105	-0.499 (inactive)	-3.5e-05 (inactive)	0.00451 (inactive)	15.8% (inactive)	21.5% (inactive)
COCCN(CCOC)c1ncnc2c1cnn2-c1ccccc1	636	-8.5% (inactive)	-21.1% (inactive)	113	-14.8% (inactive)	107	-0.531 (inactive)	-2.1e-05 (inactive)	0.00603 (inactive)	-24.8% (inactive)	-50.6% (inactive)
OCCNc1nc2ccc(Cl)cc2[nH]1	433	2.6% (inactive)	19.6% (inactive)	106	-19% (inactive)	110	-0.365 (inactive)	1.9e-05 (inactive)	0.00613 (inactive)	-12.8% (inactive)	-7.02% (inactive)
Cc1cc(-n2c(C)cc(C(=O)CSc3nc4ccccc4c(=O)n3Cc3ccco3)c2C)no1	288	-8.6% (inactive)	8.4% (inactive)	95	-104% (inactive)	96.6	-0.441 (inactive)	-2e-05 (inactive)	0.00698 (inactive)	8.08% (inactive)	-48.8% (inactive)
CCCc1ccc(Oc2cn[nH]c2-c2ccc(O)c(C)c2O)cc1	679	5.8% (inactive)	11% (inactive)	98	16% (inactive)	104	-0.602 (inactive)	-1.2e-05 (inactive)	0.00642 (inactive)	-1.06% (inactive)	-27.9% (inactive)
C=CCSc1nc(N)c(C(=O)Nc2ccccc2C)cc1C(N)=O	775	1.4% (inactive)	15.6% (inactive)	96.4	-142% (inactive)	124	-0.46 (inactive)	1.4e-05 (inactive)	0.00326 (inactive)	-4.85% (inactive)	24.2% (inactive)
COc1ccc(CC(=O)NC2CCN(CC(=O)Nc3ccc4c(c3)OCCO4)CC2)cc1OC	635	-1.6% (inactive)	-5.8% (inactive)	88.5	-29.5% (inactive)	111	-0.428 (inactive)	-6.5e-06 (inactive)	0.00308 (inactive)	6.1% (inactive)	-5.8% (inactive)
CCCn1c(=O)c2ccccc2n2c(SCCOc3ccccc3F)nnc12	574	-10.2% (inactive)	4.4% (inactive)	85.2	0.6% (inactive)	156	-0.477 (inactive)	4.6e-05 (inactive)	0.00598 (inactive)	-3.21% (inactive)	-3.55% (inactive)
COC(=O)c1ccccc1NC(=O)c1ccc(-c2ccccc2F)o1	516	-5.3% (inactive)	-24.1% (inactive)	111	-37.1% (inactive)	103	-0.469 (inactive)	-1.5e-06 (inactive)	0.00728 (inactive)	19.2% (inactive)	-29.6% (inactive)
O=c1[nH]c(CN2CCN(Cc3ccccc3)CC2)nc2sc3c(c12)CCC3	406	-0.4% (inactive)	-0.1% (inactive)	109	-73% (inactive)	99.5	-0.596 (inactive)	-3e-05 (inactive)	0.00576 (inactive)	3.63% (inactive)	17.7% (inactive)
COC(=O)Cn1c(=O)c2c(nc3n2CC(C)CN3c2ccc(C)c(C)c2)n(C)c1=O (stereo not drawn)	561	-11% (inactive)	-7.5% (inactive)	110	-19.2% (inactive)	118	-0.535 (inactive)	-4.3e-05 (inactive)	0.00607 (inactive)	13.3% (inactive)	36% (inactive)
N#CC1=C(N)OC(c2ccccc2)=C(C#N)C1c1ccc2c(c1)OCO2 (stereo not drawn)	609	-19.6% (inactive)	6% (inactive)	112	29.2% (inactive)	96.1	-0.482 (inactive)	-9.1e-05 (inactive)	0.00651 (inactive)	-16.2% (inactive)	10.8% (inactive)
O=C(c1ccc(Cl)cc1)N1CCCCC(Sc2nnc(-c3ccc4c(c3)OCO4)o2)C1=O (stereo not drawn)	505	-13.7% (inactive)	14.1% (inactive)	93.7	-71.6% (inactive)	145	-0.624 (inactive)	-3.6e-05 (inactive)	0.00978 (inactive)	-180% (inactive)	92% (active)
CCOC(=O)c1cc2c(=O)n3ccccc3nc2n(CCCOC)c1=NC(C)=O	657	11.2% (inactive)	21.5% (inactive)	94.4	-33.6% (inactive)	82.5	-0.133 (active)	1.2e-05 (inactive)	0.00482 (inactive)	1.75% (inactive)	9.93% (inactive)
O=C1CC(c2cccc(Cl)c2)Cc2nc(N3CCN(c4ccccc4)CC3)ncc21 (stereo not drawn)	715	-1.6% (inactive)	-8.3% (inactive)	111	-57.1% (inactive)	140	-0.442 (inactive)	2.5e-05 (inactive)	0.00428 (inactive)	-7.91% (inactive)	-2.99% (inactive)
O=S(=O)(c1ccc(F)c(Cl)c1)N1CCCC1	331	2.2% (inactive)	8.7% (inactive)	98.5	31.8% (inactive)	99.6	-0.486 (inactive)	-1e-05 (inactive)	0.00653 (inactive)	2.45% (inactive)	30.3% (inactive)
C=CCN1C(=O)C2(c3ccccc31)C1CCCC=C1C(C#N)=C(N)C2(C#N)C#N (stereo not drawn)	752	-19.9% (inactive)	10.4% (inactive)	110	41% (inactive)	101	-0.559 (inactive)	-8.6e-06 (inactive)	0.00492 (inactive)	-7.36% (inactive)	-8.22% (inactive)
Cc1csc(NC(=O)c2ccco2)n1	464	-3.3% (inactive)	-1.8% (inactive)	109	-72% (inactive)	131	-0.32 (inactive)	-1.3e-06 (inactive)	0.00701 (inactive)	-20.1% (inactive)	-56.9% (inactive)
C(=N/n1c2ccccc2c2ccccc21)/c1ccco1	360	-2% (inactive)	-20.7% (inactive)	102	2.6% (inactive)	109	-0.417 (inactive)	-0.000138 (inactive)	0.00632 (inactive)	12% (inactive)	29.6% (inactive)
CCOC(=O)C1CCN(Cc2c(O)ccc3ccccc23)CC1	596	-3% (inactive)	3.7% (inactive)	109	-41.8% (inactive)	124	-0.5 (inactive)	-7.8e-05 (inactive)	0.00484 (inactive)	25.4% (inactive)	33.8% (inactive)
O=C(Oc1ccc2ccc(OC(=O)N3CCOCC3)cc2c1)N1CCOCC1	388	6.8% (inactive)	-8.9% (inactive)	107	-7.5% (inactive)	111	-0.238 (inactive)	-1.6e-05 (inactive)	0.00539 (inactive)	-2.44% (inactive)	-16.2% (inactive)
CCOC(=O)N1CCN(CC(=O)Nc2cc(C)nn2-c2nc3ccccc3s2)CC1	859	9.9% (inactive)	-38.2% (inactive)	101	-132% (inactive)	122	-0.609 (inactive)	2.4e-05 (inactive)	0.00559 (inactive)	13.7% (inactive)	27.3% (inactive)
Cc1occc1-c1nnc(SCC(=O)N2CCc3ccccc32)o1	679	-1.9% (inactive)	2.9% (inactive)	73.2	-7.2% (inactive)	106	-0.478 (inactive)	2.9e-05 (inactive)	0.00881 (inactive)	5.8% (inactive)	5.93% (inactive)
Cc1ccccc1N1OC2C(=O)N(c3ccc(F)cc3)C(=O)C2C1c1ccccn1 (stereo not drawn)	680	-3.5% (inactive)	-5.9% (inactive)	96.3	-36.7% (inactive)	152	-0.607 (inactive)	-1.4e-05 (inactive)	0.00636 (inactive)	10.4% (inactive)	21.1% (inactive)
COc1ccc(N2Cc3ccccc3C2)cc1Cl	579	-12.3% (inactive)	-13.8% (inactive)	84	-2% (inactive)	98.5	-0.527 (inactive)	-2.4e-05 (inactive)	0.00436 (inactive)	-31.1% (inactive)	-55.5% (inactive)
CCOC(=O)Cn1c(=N)n(CCOc2cccc(C)c2)c2ccccc21	426	-18.5% (inactive)	19.9% (inactive)	108	-112% (inactive)	224	-0.322 (inactive)	2e-05 (inactive)	0.00636 (inactive)	11.4% (inactive)	19.4% (inactive)
O=C(NCCOC(=O)C1COc2ccccc2O1)C1COc2ccccc2O1 (stereo not drawn)	357	-2.1% (inactive)	-2% (inactive)	106	-99.1% (inactive)	128	-0.48 (inactive)	-3.8e-05 (inactive)	0.00608 (inactive)	-2.25% (inactive)	19.3% (inactive)
